From PubChem BioAssay (NCI) come the findings set out here.

About 79,000 compounds went through this panel and 15% of them were active in at least one assay; those are over-represented in the sample as a whole. Unmarked numbers belong to inactive results. Active and inactive are the calls of the source. Rule as the data show it: active = growth inhibition above about 70%; inactive = the rest.

Assay [1] in a line: NCI Yeast Anticancer Drug Screen. Data for the rad50 strain (AID 155).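 Also: 0% = growth of vehicle-only cultures of the same strain.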 To be noted: S. cerevisiae rad50 strain growth inhibition; at 50.0 µM; hits give high values. An outline of the steps:
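Cells are treated with compound, grown, and their growth is then scored against vehicle-only cultures of the same repair-deficient yeast strain.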

Assay [2] is described as follows: NCI Yeast Anticancer Drug Screen. Data for the mec2-1 strain (AID 157). To be noted: S. cerevisiae mec2-1 strain, at 50.0 µM, hits give high values. An outline of the steps:
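Readout is yeast growth inhibition, normalised to vehicle-treated controls, in the mec2-1 strain exposed to compound.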

Assay [3] is described as follows: NCI Yeast Anticancer Drug Screen. Data for the sgs1 mgt1 strain (AID 161).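 Also: 0% = growth of cultures given vehicle only.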 The conditions noted are these: S. cerevisiae sgs1 mgt1 strain, at 50.0 µM, hits give high values. An outline of the steps:
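This yeast growth screen uses a strain with defined DNA-repair lesions; compound-treated growth is compared with vehicle-treated growth.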

A short description of assay [4]: NCI Yeast Anticancer Drug Screen. Data for the cln2 rad14 strain (AID 165).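 Also: 0% = growth equal to vehicle treated cultures.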 The conditions noted are these: S. cerevisiae cln2 rad14 strain, at 50.0 µM, hits give high values. An outline of the steps: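 Relative to vehicle controls, growth inhibition of compound-treated cln2 rad14 yeast was recorded.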
A short description of assay [5]: NCI Yeast Anticancer Drug Screen. Data for the bub3 strain (AID 167). The conditions noted are these: S. cerevisiae bub3 mutant strain, at 50.0 µM, hits give high values. In short, it runs like this:
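Part of a panel of yeast mutants defective in DNA damage repair or cell cycle regulation. Each strain is grown with compound, and inhibition is calculated relative to solvent-treated cultures.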

A short description of assay [6]: NCI Yeast Anticancer Drug Screen. Data for the mlh1 rad18 strain (AID 175). The conditions noted are these: S. cerevisiae mlh1 rad18 strain growth inhibition; at 50.0 µM; hits give high values. In short, it runs like this: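 Test agents were incubated with a yeast strain of defined genotype (DNA damage repair defect). Inhibition of growth was derived by comparison with vehicle-exposed cultures.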

On to `O=C1OC(=O)C2(Cl)C3C=CC(C3)C12` (stereo not given), for which the growth inhibition in assay [1] is 9.3%; in assay [2], -8.15%; in assay [3], -15.6%; in assay [4] it was -72.6%; in assay [5], -16.3%; in assay [6] it was 4.8%.

For `O=C(O)C(=O)Cc1ccc(Br)cc1[N+](=O)[O-]`, the growth inhibition was 5.45% in assay [1]; -6.6% in assay [2]; 1.8% in assay [3]; -3% in assay [4]; 1.45% in assay [5]; 12.2% in assay [6].

For the compound `Cc1cccc2c1C(=O)OC2(c1cccc2ccccc12)c1cccc2ccccc12`, the growth inhibition is -16.4% in assay [1]; 3.9% in assay [2]; 4.5% in assay [3]; -15.7% in assay [4]; 0% in assay [5]; 1.6% in assay [6].

As for `CC(=O)OCC1OC2OC(C)(C)OC2C1NC(=O)C(F)(F)F` (stereo not given), the growth inhibition in assay [1] is 16.5%; in assay [2], -2.5%; in assay [3], -8.15%; in assay [4], 10.3%; in assay [5], -5.6%; in assay [6], 9.25%.

Take `CCNC1=C(Cl)C(=O)c2ccccc2C1=O`: the growth inhibition was -11.9% in assay [1]; -9.8% in assay [2]; 12.2% in assay [3]; -21.4% in assay [4]; 8.7% in assay [5]; 14.9% in assay [6].

With `C/C(=C\c1ccccc1)C(O)C(=O)c1nc2ccc(Cl)cc2[nH]c1=O` (stereo not given), the growth inhibition in assay [1] was 10.3%; in assay [2], -15.4%; in assay [3] it was 6.15%; in assay [4], 26%; in assay [5] it was -14.2%; in assay [6] it was 6.55%.

Regarding `C=CCNCc1cc(Cl)cc(Cl)c1O`, the growth inhibition in assay [1] was -8.35%; in assay [2], -4.4%; in assay [3], -19.1%; in assay [4], -51.1%; in assay [5] it was -10.2%; in assay [6] it was 17.2%.

As to `CCNC(=O)NS(=O)(=O)c1ccc(Sc2ccc(Cl)cc2)nc1`, the growth inhibition is -5.8% in assay [1]; -2.95% in assay [2]; -7.5% in assay [3]; -5.7% in assay [4]; -0.55% in assay [5]; -0.4% in assay [6].

`O=c1c(-c2ccc(O)cc2)coc2cc(OC3OC(CO)C(O)C(O)C3O)cc(O)c12` (stereo not given): the growth inhibition in assay [1] was -35.5%; in assay [2], -26.8%; in assay [3] it was -40.8%; in assay [4] it was -10.7%; in assay [5], -60.2%; in assay [6], -83.3%.

On to `O=C(N=Nc1c(O)[nH]c2ccc(Br)cc12)c1ccco1`, for which the growth inhibition in assay [1] is 24.2%; in assay [2], 28.8%; in assay [3], 43.2%; in assay [4] it was 14.7%; in assay [5] it was 43.2%; in assay [6] it was 43%.

Consider `O=C(Nc1cccc2c1C(=O)c1c(NC(=O)c3ccccc3)ccc(Nc3cccc4c3C(=O)c3ccccc3C4=O)c1C2=O)c1ccccc1`, for which the growth inhibition in assay [1] is 8.05%; in assay [2], -2.65%; in assay [3], 0.9%; in assay [4] it was 10%; in assay [5] it was 9.05%; in assay [6], 3.45%.

In the case of `N#CC1=C2CCCC(C#N)=C2CCC1`, the growth inhibition in assay [1] is 0.95%; in assay [2], -1%; in assay [3] it was -4.55%; in assay [4], -40.1%; in assay [5], -21.3%; in assay [6], -13.8%.

Turning to `NC(=O)Cc1c[nH]c2ccccc12`, the growth inhibition is 39.7% in assay [1]; -3.95% in assay [2]; 14.3% in assay [3]; -37.2% in assay [4]; 33.4% in assay [5]; 48.6% in assay [6].

Consider `O=C1NN(c2ccccc2)C(=O)C2C3c4ccccc4C(c4ccccc43)C12` (stereo not given), for which the growth inhibition in assay [1] is 2.45%; in assay [2], -6.8%; in assay [3], 0.7%; in assay [4], -3.3%; in assay [5], -2.4%; in assay [6], 2.85%.

On to `CCCCN(CCCC)CC(O)c1cccc2c1cc(Cl)c1ccccc12` (stereo not given), for which the growth inhibition in assay [1] is 99.2% (active); in assay [2], 99.6% (active); in assay [3] it was 99.5% (active); in assay [4] it was 98.5% (active); in assay [5] it was 98.5% (active); in assay [6], 99.3% (active).

On to `CC(=O)N/N=C/c1ccc([N+](=O)[O-])s1`, for which the growth inhibition in assay [1] was 13.3%; in assay [2] it was 15.1%; in assay [3], 33.3%; in assay [4] it was -11.8%; in assay [5] it was 3.55%; in assay [6], 45.5%.

Consider `CC(C)(C)c1cc2c(O)c(c1)Cc1cc(C(C)(C)C)cc(c1O)Cc1cc(C(C)(C)C)cc(c1O)Cc1cc(C(C)(C)C)cc(c1O)Cc1cc(C(C)(C)C)cc(c1O)Cc1cc(C(C)(C)C)cc(c1O)Cc1cc(C(C)(C)C)cc(c1O)Cc1cc(C(C)(C)C)cc(c1O)C2`, for which the growth inhibition in assay [1] was -12.8%; in assay [2] it was 9.65%; in assay [3] it was 7.3%; in assay [4], 5.6%; in assay [5], -14%; in assay [6], -15.1%.

In the case of `COC(=O)C1C2C=CC(C2)N1[C@@H](C)c1ccccc1` (stereo not given in full), the growth inhibition is 8.55% in assay [1]; -28.3% in assay [2]; -40.1% in assay [3]; -5.6% in assay [4]; -28% in assay [5]; -21.4% in assay [6].

For `Nc1nc(-c2ccco2)cc(-c2ccc(CO)o2)n1`, the growth inhibition in assay [1] was -21.8%; in assay [2] it was 3.5%; in assay [3], -10.2%; in assay [4] it was 8.25%; in assay [5], 16%; in assay [6], 3.9%.

As to `O=C1C2C3C=CC(O3)C2C(=O)N1CCN1CCCCC1` (stereo not given), the growth inhibition is -0.75% in assay [1]; -4.8% in assay [2]; -0.65% in assay [3]; 6.5% in assay [4]; -2.15% in assay [5]; -6.05% in assay [6].
